Reference: PubChem BioAssay (EPA / NIEHS)
Results filed as inconclusive are left out. Active and inactive are the calls of the source. How the source made its calls, unless noted: active means hit-call score of the fitted dose curve at least 0.9, where 1 is the maximum; inconclusive means response in the unintended direction; inactive means score below 0.9.

What was measured:
[1] = ATG_PPRE_CIS: Attagene CIS-FACTORIAL HepG2 Assay for human Peroxisome Proliferator-activated Response Element (PPRE) (AID 2282958; active means hit-call score of the fitted dose curve at least 0.9, where 1 is the maximum; inactive means score below 0.9); settings: HepG2 PPRE cis-element reporter, Attagene transcription factor profiling; actives raise or lower the signal
Method in brief: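 Cells are first transfected transiently with the multiplexed reporter library, then dosed for 24 h. Total RNA is reverse-transcribed, amplified, fluorescently end-labeled and HpaI-cut before capillary electrophoresis; activity is fitted bidirectionally against DMSO controls.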

[2] = target: Oxysterols receptor LXR-alpha (Homo sapiens) (UniProt Q13133); assay: ATG_LXRa_TRANS: Attagene TRANS-FACTORIAL HepG2 Assay for human Liver X Receptor alpha (LXRa) (AID 2282980); settings: HepG2 Attagene TRANS reporter, LXRa transactivation
Sequence of Oxysterols receptor LXR-alpha (Homo sapiens) (Q13133 whole entry, looked up): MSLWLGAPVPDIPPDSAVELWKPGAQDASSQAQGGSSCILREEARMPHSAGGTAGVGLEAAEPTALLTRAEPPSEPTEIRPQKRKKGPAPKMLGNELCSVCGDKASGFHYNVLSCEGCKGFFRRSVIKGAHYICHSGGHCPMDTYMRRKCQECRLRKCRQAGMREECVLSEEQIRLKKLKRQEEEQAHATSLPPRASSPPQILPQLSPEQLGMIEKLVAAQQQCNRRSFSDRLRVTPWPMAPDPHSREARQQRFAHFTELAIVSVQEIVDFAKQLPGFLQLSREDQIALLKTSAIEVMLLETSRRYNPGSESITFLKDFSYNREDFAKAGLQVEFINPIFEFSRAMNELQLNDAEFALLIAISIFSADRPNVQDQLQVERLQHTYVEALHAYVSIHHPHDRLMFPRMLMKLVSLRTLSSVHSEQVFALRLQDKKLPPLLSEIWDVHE
Method in brief: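 Transient HepG2 transfectants, 24 h dosing, RT-PCR/CE mRNA reporter quantitation; gain-of-signal vs DMSO.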

[3] = target: Nuclear respiratory factor 1 (Homo sapiens) (UniProt Q16656); assay: ATG_NRF1_CIS: Attagene CIS-FACTORIAL HepG2 Assay for human Nuclear Respiratory Factor 1 (NRF1) Orphan Gene (AID 2282987; active means hit-call score of the fitted dose curve at least 0.9, where 1 is the maximum; inactive means score below 0.9); settings: HepG2 NRF1 cis-element reporter, Attagene multiplex; actives raise or lower the signal
Sequence of Nuclear respiratory factor 1 (Homo sapiens) (Q16656 whole entry, looked up, the tested form may be a part): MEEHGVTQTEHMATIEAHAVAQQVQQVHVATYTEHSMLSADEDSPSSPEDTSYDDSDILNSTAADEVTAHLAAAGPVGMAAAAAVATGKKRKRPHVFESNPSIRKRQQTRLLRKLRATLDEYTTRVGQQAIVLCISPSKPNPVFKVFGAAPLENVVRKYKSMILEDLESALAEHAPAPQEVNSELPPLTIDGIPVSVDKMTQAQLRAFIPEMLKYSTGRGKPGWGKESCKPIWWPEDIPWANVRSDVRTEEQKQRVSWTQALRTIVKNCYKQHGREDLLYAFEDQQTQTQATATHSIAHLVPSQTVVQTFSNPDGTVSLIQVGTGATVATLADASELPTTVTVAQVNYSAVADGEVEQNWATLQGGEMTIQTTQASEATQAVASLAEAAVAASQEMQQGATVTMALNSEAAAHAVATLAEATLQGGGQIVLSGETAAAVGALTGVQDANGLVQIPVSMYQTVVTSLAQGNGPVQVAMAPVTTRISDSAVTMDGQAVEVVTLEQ
Method in brief: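 Fluorescence intensity of labelled reporter cDNA fragments, resolved by capillary electrophoresis, served as readout for NRF1 cis-element activity. Transiently transfected HepG2 cells were dosed for 24 hours; activity in either direction was fitted against DMSO negative control.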

[4] = ATG_NF_kB_CIS: Attagene CIS-FACTORIAL HepG2 Assay for human Nuclear Factor Kappa B (NF-kB) (AID 2282991; active means hit-call score of the fitted dose curve at least 0.9, where 1 is the maximum; inactive means score below 0.9); settings: HepG2 Attagene cis-factorial NF-kB reporter mRNA; actives raise or lower the signal
Method in brief: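 Endogenous transcription factor activity in HepG2 was captured via cis-regulated reporter constructs; after 24 h dosing, reporter mRNA was reverse-transcribed, amplified, fluorescently labelled and sized by capillary electrophoresis, with activity fitted bidirectionally relative to DMSO.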

[5] = target: human Vitamin D Receptor (VDR), VDR (gene 7421) (UniProt P11473); assay: ATG_VDR_TRANS: Attagene TRANS-FACTORIAL HepG2 Assay for human Vitamin D Receptor (VDR) (AID 2283022)
Sequence of human Vitamin D Receptor (VDR), VDR (gene 7421) (P11473 whole entry, looked up, the tested form may be a part): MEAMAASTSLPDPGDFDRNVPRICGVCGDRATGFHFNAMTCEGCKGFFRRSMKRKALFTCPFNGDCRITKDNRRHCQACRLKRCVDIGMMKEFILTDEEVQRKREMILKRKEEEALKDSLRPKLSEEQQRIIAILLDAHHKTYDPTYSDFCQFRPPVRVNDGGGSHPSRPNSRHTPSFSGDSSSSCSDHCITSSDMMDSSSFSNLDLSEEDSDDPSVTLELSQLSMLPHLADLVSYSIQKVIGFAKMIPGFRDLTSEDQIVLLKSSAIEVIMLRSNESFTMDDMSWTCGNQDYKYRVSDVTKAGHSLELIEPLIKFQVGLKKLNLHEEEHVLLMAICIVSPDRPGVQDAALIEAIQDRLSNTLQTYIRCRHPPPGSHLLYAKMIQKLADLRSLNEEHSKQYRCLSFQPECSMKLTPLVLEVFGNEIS
Method in brief: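 Fluorescence of labelled reporter cDNA fragments, resolved by capillary electrophoresis, gives mRNA induction after 24 h treatment of HepG2 cells carrying transfected Gal4-fusion reporter units. Activity is fitted in the positive direction with DMSO as baseline.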

[6] = ATG_XTT_Cytotoxicity: Cytotoxicity Assessment in the Attagene TRANS-FACTORIAL HepG2 Assay (AID 2283584)
Method in brief: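 Transfect HepG2 with GAL4-UAS reporter units, dose compound, incubate 24 h, then measure viable cell number by XTT. Fit concentration response against DMSO baseline.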

[7] = CCTE_Shafer_MEA_acute_per_network_burst_electrodes_number_mean: CCTE's Neural Acute Assay for Mean Number of Electrodes in a Network Burst, Shafer Lab (AID 2284021; active means hit-call score of the fitted dose curve at least 0.9, where 1 is the maximum; inactive means score below 0.9;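 further: curves fitted for decreases only so hits reduce electrodes per burst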)
Method in brief: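 Cultures of rat cortex neurons were exposed on DIV 13 or 15 to compounds at 0.03-40 uM in at least three wells each. Activity over 40 min before and 40 min after exposure at 37 C gave the percent change in electrodes per network burst.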

[8] = CCTE_Shafer_MEA_acute_network_burst_percentage: CCTE's Neural Acute Assay for Percentage of Network Bursts, Shafer Lab (AID 2284022; active means hit-call score of the fitted dose curve at least 0.9, where 1 is the maximum; inactive means score below 0.9;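 further: curves fitted for loss so actives lower network burst percentage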)
Method in brief: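 Cortical neurons from rat were grown over microelectrode arrays and used on day 13 or 15 in vitro. Wells with at least 10 active electrodes received test chemical at 0.03-40 uM. Activity during 40 min of exposure was compared with the preceding 40-min baseline.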

[9] = CCTE_Shafer_MEA_acute_cross_correlation_area: CCTE's Neural Acute Assay for Area of Cross Correlation, Shafer Lab (AID 2284024; active means hit-call score of the fitted dose curve at least 0.9, where 1 is the maximum; inactive means score below 0.9;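 further: area under pooled inter-electrode spike cross-correlation near zero lag as percent change from own baseline; curves fitted for loss of cross-correlation area so actives lower synchrony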)
Method in brief: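 Acute exposure of mature rat cortical networks (day 13 or 15 post-plating) to 0.03-40 uM compound. Spontaneous spiking on MEA, 40 min pre- and post-dose at 37 C.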

[10] = CCTE_Shafer_MEA_acute_synchrony_index: CCTE's Neural Acute Assay for Synchrony, Shafer Lab (AID 2284027; active means hit-call score of the fitted dose curve at least 0.9, where 1 is the maximum; inactive means score below 0.9;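 further: network synchrony index of spontaneous spiking in primary rat cortical neurons on MEAs; fitted for loss of signal so actives lower synchrony relative to DMSO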)
Method in brief: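 Rat cortical cultures, DIV 13/15; spikes detected at 8x rms noise, 300-5000 Hz band-pass. Compound 0.03-40 uM, ≥3 wells; 40-min pre- and post-exposure recordings, 37 C. Readout: % change in synchrony index; loss-of-signal fit vs DMSO.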

[11] = CCTE_Shafer_MEA_acute_LDH: CCTE's Lactate Dehydrogenase Assay for Cytotoxicity in the Neural Acute Assay, Shafer Lab (AID 2284086);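 further: active means LDH release rises above DMSO vehicle level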
Method in brief: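 LDH absorbance at 490 nm in medium taken right after 40-min compound exposure; rat primary cortical neuron networks on MEA plates, days post-plating 13 or 15. Increase over DMSO baseline scored as cytotoxicity.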

[12] = ATG_GAL4_TRANS: Attagene TRANS-FACTORIAL HepG2 Assay for GAL4 (Internal Marker) (AID 2282976); settings: HepG2 Attagene TRANS GAL4 internal marker reporter
Method in brief: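 Fluorescence from capillary electrophoresis of labelled RT-PCR products quantifies reporter mRNA induction after 24 h dosing of HepG2 cells carrying transfected GAL4-UAS reporter transcription units. Vehicle DMSO serves as baseline.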

[13] = target: Hepatocyte nuclear factor 4-alpha (Homo sapiens) (UniProt P41235); assay: ATG_HNF4a_TRANS: Attagene TRANS-FACTORIAL HepG2 Assay for human Hepatocyte Nuclear Factor 4 alpha (HNF4a) (AID 2282982); settings: HepG2 HNF4a transactivation reporter, mRNA readout
Sequence of Hepatocyte nuclear factor 4-alpha (Homo sapiens) (P41235 whole entry, looked up): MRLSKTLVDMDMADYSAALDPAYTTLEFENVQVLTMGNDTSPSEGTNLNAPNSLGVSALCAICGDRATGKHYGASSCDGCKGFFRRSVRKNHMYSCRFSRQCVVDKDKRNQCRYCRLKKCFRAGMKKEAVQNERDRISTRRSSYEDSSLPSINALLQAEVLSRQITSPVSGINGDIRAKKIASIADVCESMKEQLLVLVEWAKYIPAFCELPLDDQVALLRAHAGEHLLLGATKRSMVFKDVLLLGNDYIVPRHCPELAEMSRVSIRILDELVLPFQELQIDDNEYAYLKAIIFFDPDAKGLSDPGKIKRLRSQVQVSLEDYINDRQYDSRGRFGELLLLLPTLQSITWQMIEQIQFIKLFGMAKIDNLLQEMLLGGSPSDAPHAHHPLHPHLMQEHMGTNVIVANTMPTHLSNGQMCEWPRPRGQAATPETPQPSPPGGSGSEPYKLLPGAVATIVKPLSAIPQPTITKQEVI
Method in brief: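 Transient MRTU transfection of HepG2, 24 h dosing. Readout: reporter mRNA via RT-PCR + capillary electrophoresis, fluorescence; activity fit upward relative to DMSO control.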

[14] = ATG_M_32_TRANS: Attagene TRANS-FACTORIAL HepG2 Assay for M32 Transcription Factor (Internal Marker) (AID 2282984); settings: HepG2 Attagene TRANS M32 internal marker reporter;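 further: transcript level of a background control reporter unit measured by RT-PCR and capillary electrophoresis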
Method in brief: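 Read-out: fluorescent reporter cDNA fragments resolved by capillary electrophoresis after RT-PCR of total RNA. Transfected HepG2 cells were exposed to chemical for 24 h. Activity scored in the positive direction relative to DMSO.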

[15] = target: Nuclear receptor subfamily 4 group A member 2 (Homo sapiens) (UniProt P43354); assay: ATG_NURR1_TRANS: Attagene TRANS-FACTORIAL HepG2 Assay for human Nuclear Receptor Related Protein 1 (NURR1) (AID 2282985); settings: HepG2 Attagene TRANS reporter, mRNA readout
Sequence of Nuclear receptor subfamily 4 group A member 2 (Homo sapiens) (P43354 whole entry, looked up, the tested form may be a part): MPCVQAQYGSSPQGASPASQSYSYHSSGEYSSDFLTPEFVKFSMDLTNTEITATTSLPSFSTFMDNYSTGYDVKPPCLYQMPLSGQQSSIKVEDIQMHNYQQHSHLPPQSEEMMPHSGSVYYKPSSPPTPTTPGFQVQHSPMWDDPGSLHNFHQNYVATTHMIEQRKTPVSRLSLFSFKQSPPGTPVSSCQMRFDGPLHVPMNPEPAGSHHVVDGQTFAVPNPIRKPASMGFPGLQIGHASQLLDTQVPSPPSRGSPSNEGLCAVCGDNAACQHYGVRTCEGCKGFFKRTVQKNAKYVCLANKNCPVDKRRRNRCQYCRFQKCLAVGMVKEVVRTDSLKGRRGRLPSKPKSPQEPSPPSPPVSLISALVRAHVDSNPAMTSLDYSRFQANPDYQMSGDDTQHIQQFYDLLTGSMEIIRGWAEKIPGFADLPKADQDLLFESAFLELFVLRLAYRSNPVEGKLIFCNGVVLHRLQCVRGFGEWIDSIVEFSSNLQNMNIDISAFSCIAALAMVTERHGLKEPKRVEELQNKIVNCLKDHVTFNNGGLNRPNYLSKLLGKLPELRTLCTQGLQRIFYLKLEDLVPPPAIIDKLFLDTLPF
Method in brief: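 Read-out: reporter mRNA induction by RT-PCR plus capillary electrophoresis with fluorescence detection, after 24 h dosing of transfected HepG2 cells. Exogenous NR-Gal4 chimera activity drives GAL4-UAS reporter; activity fitted upward versus DMSO.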

[16] = ATG_GRE_CIS: Attagene CIS-FACTORIAL HepG2 Assay for human Glucocorticoid Response Elements (GRE) (AID 2282947; active means hit-call score of the fitted dose curve at least 0.9, where 1 is the maximum; inactive means score below 0.9); settings: HepG2 GRE cis-reporter, Attagene multiplex mRNA; actives raise or lower the signal
Method in brief: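 Read-out: fluorescent reporter-transcript fragments separated by capillary electrophoresis after RT-PCR. Transiently transfected HepG2 cells carrying cis-element-driven reporter units were dosed for 24 h; gain or loss of signal fitted against DMSO control.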

[17] = target: Glucocorticoid receptor (Homo sapiens) (UniProt P04150); assay: ATG_GR_TRANS: Attagene TRANS-FACTORIAL HepG2 Assay for human Glucocorticoid Receptor (GR) (AID 2282978); settings: HepG2 Attagene TRANS GR reporter, mRNA transcription;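 further: activators score as hits since higher reporter transcript over DMSO is fitted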
Sequence of Glucocorticoid receptor (Homo sapiens) (P04150 whole entry, looked up, the tested form may be a part): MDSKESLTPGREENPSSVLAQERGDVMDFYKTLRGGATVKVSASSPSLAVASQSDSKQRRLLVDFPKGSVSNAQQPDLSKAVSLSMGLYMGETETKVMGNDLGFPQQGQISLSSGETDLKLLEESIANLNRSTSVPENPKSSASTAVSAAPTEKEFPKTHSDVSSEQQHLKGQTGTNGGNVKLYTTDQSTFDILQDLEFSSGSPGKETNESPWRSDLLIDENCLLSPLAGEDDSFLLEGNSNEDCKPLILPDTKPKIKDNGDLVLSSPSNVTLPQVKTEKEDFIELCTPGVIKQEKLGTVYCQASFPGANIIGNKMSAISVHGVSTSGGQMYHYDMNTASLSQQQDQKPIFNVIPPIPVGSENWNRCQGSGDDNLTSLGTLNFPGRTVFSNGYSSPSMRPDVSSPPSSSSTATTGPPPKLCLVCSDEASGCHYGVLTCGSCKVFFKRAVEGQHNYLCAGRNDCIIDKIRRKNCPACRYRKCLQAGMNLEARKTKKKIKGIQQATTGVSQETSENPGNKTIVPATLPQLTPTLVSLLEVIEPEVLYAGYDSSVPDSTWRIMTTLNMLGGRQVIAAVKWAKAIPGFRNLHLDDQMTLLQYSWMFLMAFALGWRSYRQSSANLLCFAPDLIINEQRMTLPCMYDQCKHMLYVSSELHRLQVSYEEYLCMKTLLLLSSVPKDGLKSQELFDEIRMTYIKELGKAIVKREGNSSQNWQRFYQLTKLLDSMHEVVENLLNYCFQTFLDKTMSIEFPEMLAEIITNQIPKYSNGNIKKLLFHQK
Method in brief: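 In this trans-factorial format, exogenous NR-GAL4 chimeric proteins in transfected HepG2 cells regulate GAL4-UAS reporter transcription. After 24 h treatment, reporter mRNA induction relative to DMSO is read by RT-PCR and capillary electrophoresis.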

[18] = target: Bile acid receptor (Homo sapiens) (UniProt Q96RI1); assay: ATG_FXR_TRANS: Attagene TRANS-FACTORIAL HepG2 Assay for Farnesoid X Receptor (FXR) (AID 2282979); settings: HepG2 Attagene TRANS FXR-GAL4 reporter transcription;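 further: hits raise reporter mRNA above DMSO so AC50 marks FXR activation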
Sequence of Bile acid receptor (Homo sapiens) (Q96RI1 whole entry, looked up, the tested form may be a part): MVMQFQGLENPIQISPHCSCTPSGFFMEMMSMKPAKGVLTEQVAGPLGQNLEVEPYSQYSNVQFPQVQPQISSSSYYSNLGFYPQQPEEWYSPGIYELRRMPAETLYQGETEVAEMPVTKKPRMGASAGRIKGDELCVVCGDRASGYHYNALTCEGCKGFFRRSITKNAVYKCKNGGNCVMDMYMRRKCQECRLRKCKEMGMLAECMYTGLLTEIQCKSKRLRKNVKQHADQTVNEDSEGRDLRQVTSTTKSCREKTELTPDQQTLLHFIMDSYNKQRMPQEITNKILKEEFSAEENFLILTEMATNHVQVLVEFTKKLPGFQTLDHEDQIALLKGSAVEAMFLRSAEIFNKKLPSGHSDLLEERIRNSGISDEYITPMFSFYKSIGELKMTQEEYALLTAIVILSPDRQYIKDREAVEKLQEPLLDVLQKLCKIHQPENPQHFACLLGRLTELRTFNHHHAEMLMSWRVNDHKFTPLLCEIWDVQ
Method in brief: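 Chimeric FXR-GAL4 activity in transiently transfected human HepG2 liver cells is scored as induction of reporter mRNA after 24 h of dosing. Detection uses RT-PCR with fluorescent labelling and capillary electrophoresis, with DMSO serving as baseline.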

[19] = target: Bile acid receptor (Homo sapiens) (UniProt Q96RI1); assay: ATG_IR1_CIS: Attagene CIS-FACTORIAL HepG2 Assay for human Nuclear Receptor Subfamily 1 Group H Member 4 (NR1H4), IR1 submotif (AID 2282946; active means hit-call score of the fitted dose curve at least 0.9, where 1 is the maximum; inactive means score below 0.9); settings: IR1 reporter transcription, actives raise or lower the signal
Method in brief: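 Fluorescence of capillary-separated, HpaI-digested RT-PCR reporter products gave IR1-element mRNA induction in HepG2 cells 24 h after dosing. Endogenous transcription factors drove the cis-regulated reporters; activity was fitted bidirectionally against DMSO.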

[20] = CCTE_Harrill_HTTr_CellCount_MCF7: CCTE's Cell Proliferation Assessment for the High-Throughput Transcriptomics (HTTr) Platform, Harrill Lab (AID 2284012);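 further: count of Hoechst-stained nuclei per well by high-content imaging in MCF-7 cells; cells exposed to compound for six hours; intended direction is loss of nuclei count meaning fewer cells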
Method in brief: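 Readout: Hoechst nuclear count by high-content imaging. MCF-7, 8-point dilution series, 6 h exposure. Bidirectional fit vs DMSO baseline.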

Measured: AC50

C[Si](C)(C)O[Si](C)(C)O[Si](C)(C)C
inactive: [1] | [2] | [3] | [4] | [5] | [6]

COc1cc(CNC(=O)CCCC/C=C/C(C)C)ccc1O
active: [10] 5.59 µM
inactive: [7] | [8] | [9] | [11]

CC[N+](CC)(CC(=O)Nc1c(C)cccc1C)Cc1ccccc1
inactive: [12] | [2] | [13] | [14] | [15] | [6]

CCCN[C@H]1CCc2nc(N)sc2C1
inactive: [2] | [3] | [4] | [5]

COc1ccc2ccccc2c1
inactive: [16] | [1] | [12] | [17] | [18] | [2] | [14]

CCCCCC[C@@H](O)C/C=C\CCCCCCCC(=O)O
active: [19] 149 µM | [16] 186 µM | [1] 45.7 µM | [15] 108 µM | [3] 139 µM
inactive: [17] | [18] | [13] | [14] | [4] | [5] | [20]

O=[N+]([O-])c1cc(S(=O)(=O)Nc2ccccc2)ccc1Nc1ccccc1
active: [10] 23.8 µM
inactive: [7] | [8] | [9] | [11]

CCCCCCCCCC/C=C/C1CC(=O)OC1=O (stereo not given)
inactive: [19] | [16] | [17] | [18] | [2] | [14] | [15] | [4] | [5] | [6]

Oc1cccc2ccccc12
inactive: [19] | [16] | [18] | [15] | [4] | [5] | [6] | [20]

O=S(=O)(O)c1cccc2ccccc12
inactive: [16] | [1] | [13] | [3]

CCCCC(CC)COC(=O)C=Cc1ccc(OC)cc1 (stereo not given)
inactive: [20]

Cc1c(C(N)=O)cc([N+](=O)[O-])cc1[N+](=O)[O-]
inactive: [7] | [8] | [9] | [10] | [11]

CCCCCCOC(=O)CCCCCCCC(=O)OCCCCCC
inactive: [16] | [12] | [17] | [2] | [13] | [14] | [15] | [3] | [4] | [5]

COc1ccccc1OCC(O)CO (stereo not given)
inactive: [1] | [13] | [14] | [15] | [4]

COc1ccc(C(=O)c2ccccc2O)c(O)c1
inactive: [7] | [10] | [11]
active: [8] 0.003 µM | [9] 0.0203 µM

C1CN(CCOCCN2CCOCC2)CCO1
inactive: [7] | [8] | [9] | [10] | [11]

Oc1ccc(Oc2ccccc2)cc1
active: [1] 48 µM
inactive: [19] | [18] | [2] | [3] | [4] | [5]

CCC[Si](OC(C)=O)(OC(C)=O)OC(C)=O
active: [9] 0.072 µM
inactive: [7] | [8] | [10] | [11]

CC(C)C1OCCN1CCOC(=O)NCCCCCCNC(=O)OCCN1CCOC1C(C)C (stereo not given)
inactive: [7] | [8] | [9] | [10] | [11]

COc1ccccc1Oc1c(NS(=O)(=O)c2ccc(C(C)(C)C)cc2)nc(-c2ncccn2)nc1OCCO
inactive: [7] | [8] | [9] | [10]

CCO[Si](OCC)(OCC)c1ccccc1
inactive: [19] | [16] | [12] | [17] | [14] | [15] | [3] | [5]

CC(=O)O[C@]1(C(C)=O)CC[C@H]2[C@@H]3C=C(C)C4=CC(=O)CC[C@]4(C)[C@H]3CC[C@@]21C
inactive: [20]

CC(C)(C)NC(=O)[C@@H]1CN(Cc2cccnc2)CCN1C[C@@H](O)C[C@@H](Cc1ccccc1)C(=O)N[C@H]1c2ccccc2C[C@H]1O
inactive: [19] | [16] | [18] | [2] | [15] | [3] | [5] | [6]
active: [17] 13.4 µM

O=C(O)Cc1c[nH]c2ccccc12
inactive: [19] | [16] | [12] | [17] | [18] | [2] | [13] | [14] | [15] | [20]

CC[N+](CC)(CC(=O)Nc1c(C)cccc1C)Cc1ccccc1 (tested in a mixture with another compound)
inactive: [12] | [13] | [6] | [20] | [7] | [8] | [9] | [10] | [11]

C=C(C)C(=O)OCC1CCCO1 (stereo not given)
inactive: [19] | [16] | [17] | [18] | [13] | [14] | [3]

Oc1ccc2c(c1)Cc1ccccc1-2
inactive: [20]

CNCCC(Oc1ccc(C(F)(F)F)cc1)c1ccccc1 (stereo not given)
active: [10] 6.04 µM
inactive: [20] | [7] | [8] | [9] | [11]
